Data reported in ChEMBL document CHEMBL1961873, “Compounds: GSK PKIS; Assays: Nanosyn kinase panel” (2012).

How the values were obtained:
[1] = biological target: Tyrosine-protein kinase Fyn (Homo sapiens) (UniProt P06241); settings: at 1 µM
[2] = biological target: Tyrosine-protein kinase HCK (Homo sapiens) (UniProt P08631); settings: at 0.1 µM
[3] = biological target: Tyrosine-protein kinase HCK (Homo sapiens) (UniProt P08631); settings: at 1 µM
[4] = biological target: Insulin-like growth factor 1 receptor (Homo sapiens) (UniProt P08069); settings: at 0.1 µM
[5] = biological target: Insulin-like growth factor 1 receptor (Homo sapiens) (UniProt P08069); settings: at 1 µM
[6] = biological target: Insulin receptor (Homo sapiens) (UniProt P06213); settings: at 0.1 µM
[7] = biological target: Insulin receptor (Homo sapiens) (UniProt P06213); settings: at 1 µM
[8] = biological target: Insulin receptor-related protein (Homo sapiens) (UniProt P14616); settings: at 0.1 µM
[9] = biological target: Insulin receptor-related protein (Homo sapiens) (UniProt P14616); settings: at 1 µM
[10] = biological target: T1, Tyrosine-protein kinase ITK/TSK (Homo sapiens) (UniProt Q08881); settings: at 0.1 µM
T1 sequence (whole entry): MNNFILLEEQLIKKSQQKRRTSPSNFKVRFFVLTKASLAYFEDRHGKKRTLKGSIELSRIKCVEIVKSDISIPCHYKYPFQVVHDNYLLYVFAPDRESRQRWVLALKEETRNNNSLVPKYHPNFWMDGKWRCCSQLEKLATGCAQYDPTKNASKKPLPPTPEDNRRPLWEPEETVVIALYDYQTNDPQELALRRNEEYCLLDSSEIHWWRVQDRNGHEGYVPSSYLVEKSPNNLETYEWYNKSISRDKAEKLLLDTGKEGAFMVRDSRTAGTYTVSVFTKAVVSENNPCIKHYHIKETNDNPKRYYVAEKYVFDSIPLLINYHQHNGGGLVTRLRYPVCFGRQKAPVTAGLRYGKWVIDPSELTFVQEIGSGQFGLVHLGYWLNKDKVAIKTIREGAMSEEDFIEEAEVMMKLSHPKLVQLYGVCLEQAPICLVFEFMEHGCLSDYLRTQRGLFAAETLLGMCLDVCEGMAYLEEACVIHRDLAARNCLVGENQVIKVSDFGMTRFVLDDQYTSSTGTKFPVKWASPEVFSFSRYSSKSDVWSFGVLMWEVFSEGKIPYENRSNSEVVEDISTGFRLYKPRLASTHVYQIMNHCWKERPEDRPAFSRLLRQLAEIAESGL

[11] = biological target: T1, Tyrosine-protein kinase ITK/TSK (Homo sapiens); settings: at 1 µM
[12] = biological target: Tyrosine-protein kinase JAK1 (Homo sapiens) (UniProt P23458); settings: at 0.1 µM
[13] = biological target: Tyrosine-protein kinase JAK1 (Homo sapiens) (UniProt P23458); settings: at 1 µM
[14] = biological target: Tyrosine-protein kinase JAK2 (Homo sapiens) (UniProt O60674); settings: at 0.1 µM
[15] = biological target: Tyrosine-protein kinase JAK2 (Homo sapiens) (UniProt O60674); settings: at 1 µM
[16] = biological target: T2, Tyrosine-protein kinase JAK3 (Homo sapiens) (UniProt P52333); settings: at 0.1 µM
T2 sequence (whole entry): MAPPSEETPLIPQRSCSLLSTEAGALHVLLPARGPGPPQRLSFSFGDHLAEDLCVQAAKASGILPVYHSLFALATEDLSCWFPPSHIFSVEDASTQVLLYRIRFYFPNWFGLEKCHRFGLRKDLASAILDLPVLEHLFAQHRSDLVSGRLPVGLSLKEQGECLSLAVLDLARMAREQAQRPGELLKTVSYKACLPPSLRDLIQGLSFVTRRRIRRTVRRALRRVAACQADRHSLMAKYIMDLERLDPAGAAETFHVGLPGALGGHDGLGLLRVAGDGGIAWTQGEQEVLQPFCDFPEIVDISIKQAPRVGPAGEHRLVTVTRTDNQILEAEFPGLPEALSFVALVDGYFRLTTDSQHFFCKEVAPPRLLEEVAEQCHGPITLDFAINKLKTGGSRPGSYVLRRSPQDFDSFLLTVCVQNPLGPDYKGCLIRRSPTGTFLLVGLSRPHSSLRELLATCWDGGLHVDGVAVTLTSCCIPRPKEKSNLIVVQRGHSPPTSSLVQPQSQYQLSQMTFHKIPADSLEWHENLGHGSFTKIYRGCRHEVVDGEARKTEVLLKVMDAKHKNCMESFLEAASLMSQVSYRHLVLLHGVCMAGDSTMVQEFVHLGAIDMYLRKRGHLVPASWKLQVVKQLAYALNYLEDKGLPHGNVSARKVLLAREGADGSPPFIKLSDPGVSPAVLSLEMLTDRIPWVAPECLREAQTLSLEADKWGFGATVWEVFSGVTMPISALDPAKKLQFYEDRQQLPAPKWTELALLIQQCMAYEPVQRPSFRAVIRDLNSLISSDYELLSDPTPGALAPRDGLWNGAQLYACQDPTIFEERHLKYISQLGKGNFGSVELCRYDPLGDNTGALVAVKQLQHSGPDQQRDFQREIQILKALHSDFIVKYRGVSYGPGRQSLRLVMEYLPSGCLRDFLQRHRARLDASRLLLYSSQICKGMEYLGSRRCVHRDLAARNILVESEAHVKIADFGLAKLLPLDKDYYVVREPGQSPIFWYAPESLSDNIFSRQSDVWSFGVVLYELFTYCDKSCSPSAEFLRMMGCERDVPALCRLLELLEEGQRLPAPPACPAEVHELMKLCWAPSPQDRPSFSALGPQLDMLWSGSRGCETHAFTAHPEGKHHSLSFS

[17] = biological target: T2, Tyrosine-protein kinase JAK3 (Homo sapiens); settings: at 1 µM
[18] = biological target: Vascular endothelial growth factor receptor 2 (Homo sapiens) (UniProt P35968); settings: at 0.1 µM
[19] = biological target: Vascular endothelial growth factor receptor 2 (Homo sapiens) (UniProt P35968); settings: at 1 µM
[20] = biological target: Mast/stem cell growth factor receptor Kit (Homo sapiens) (UniProt P10721); settings: at 0.1 µM;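 also: values are mean inhibition of KIT, from the GSK PKIS dataset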
Sequence of Mast/stem cell growth factor receptor Kit (Homo sapiens) (P10721 whole entry): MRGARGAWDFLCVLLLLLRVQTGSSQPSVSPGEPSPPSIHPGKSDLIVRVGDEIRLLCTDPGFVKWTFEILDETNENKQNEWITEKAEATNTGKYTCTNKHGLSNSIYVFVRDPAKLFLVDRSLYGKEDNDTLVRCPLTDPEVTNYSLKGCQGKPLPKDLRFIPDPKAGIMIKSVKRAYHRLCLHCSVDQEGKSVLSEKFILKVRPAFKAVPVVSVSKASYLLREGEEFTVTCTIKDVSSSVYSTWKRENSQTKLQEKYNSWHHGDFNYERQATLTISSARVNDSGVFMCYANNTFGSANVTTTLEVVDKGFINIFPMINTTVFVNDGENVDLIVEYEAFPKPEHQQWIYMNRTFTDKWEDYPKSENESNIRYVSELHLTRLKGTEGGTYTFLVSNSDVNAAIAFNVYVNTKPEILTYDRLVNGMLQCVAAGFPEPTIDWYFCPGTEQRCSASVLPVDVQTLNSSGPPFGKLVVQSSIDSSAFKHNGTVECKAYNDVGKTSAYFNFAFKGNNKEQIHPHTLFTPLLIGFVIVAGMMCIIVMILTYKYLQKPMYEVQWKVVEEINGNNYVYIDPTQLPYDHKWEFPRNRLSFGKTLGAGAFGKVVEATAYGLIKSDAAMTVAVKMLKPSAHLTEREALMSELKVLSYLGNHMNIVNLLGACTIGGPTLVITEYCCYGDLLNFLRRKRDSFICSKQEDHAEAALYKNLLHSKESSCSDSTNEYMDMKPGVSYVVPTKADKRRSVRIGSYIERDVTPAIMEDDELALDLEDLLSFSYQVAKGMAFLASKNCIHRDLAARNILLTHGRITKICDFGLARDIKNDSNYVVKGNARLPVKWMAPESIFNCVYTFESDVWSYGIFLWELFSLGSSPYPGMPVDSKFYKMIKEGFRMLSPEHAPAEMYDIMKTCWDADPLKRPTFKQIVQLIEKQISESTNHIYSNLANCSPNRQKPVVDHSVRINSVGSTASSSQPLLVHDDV

Sequence of Insulin-like growth factor 1 receptor (Homo sapiens) (P08069 31-736 limits assumed): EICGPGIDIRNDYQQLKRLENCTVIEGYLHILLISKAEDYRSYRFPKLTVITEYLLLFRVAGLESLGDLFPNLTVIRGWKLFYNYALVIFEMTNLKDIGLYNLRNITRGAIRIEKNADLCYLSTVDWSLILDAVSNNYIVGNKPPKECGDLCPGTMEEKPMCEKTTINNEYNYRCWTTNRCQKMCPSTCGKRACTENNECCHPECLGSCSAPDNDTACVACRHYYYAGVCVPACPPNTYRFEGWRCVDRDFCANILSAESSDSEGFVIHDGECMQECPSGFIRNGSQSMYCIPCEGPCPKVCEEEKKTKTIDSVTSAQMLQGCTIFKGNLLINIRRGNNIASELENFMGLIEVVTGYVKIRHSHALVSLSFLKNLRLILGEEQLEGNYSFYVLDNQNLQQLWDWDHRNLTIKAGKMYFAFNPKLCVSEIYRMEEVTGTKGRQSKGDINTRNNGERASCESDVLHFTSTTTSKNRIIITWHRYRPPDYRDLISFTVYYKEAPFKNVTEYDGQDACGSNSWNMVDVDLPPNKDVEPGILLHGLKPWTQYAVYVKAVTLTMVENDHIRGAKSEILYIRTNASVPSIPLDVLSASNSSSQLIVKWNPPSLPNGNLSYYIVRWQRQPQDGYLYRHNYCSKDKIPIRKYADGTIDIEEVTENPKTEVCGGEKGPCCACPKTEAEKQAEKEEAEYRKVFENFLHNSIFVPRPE
Sequence of Insulin-like growth factor 1 receptor (Homo sapiens) (P08069 741-1367 limits assumed): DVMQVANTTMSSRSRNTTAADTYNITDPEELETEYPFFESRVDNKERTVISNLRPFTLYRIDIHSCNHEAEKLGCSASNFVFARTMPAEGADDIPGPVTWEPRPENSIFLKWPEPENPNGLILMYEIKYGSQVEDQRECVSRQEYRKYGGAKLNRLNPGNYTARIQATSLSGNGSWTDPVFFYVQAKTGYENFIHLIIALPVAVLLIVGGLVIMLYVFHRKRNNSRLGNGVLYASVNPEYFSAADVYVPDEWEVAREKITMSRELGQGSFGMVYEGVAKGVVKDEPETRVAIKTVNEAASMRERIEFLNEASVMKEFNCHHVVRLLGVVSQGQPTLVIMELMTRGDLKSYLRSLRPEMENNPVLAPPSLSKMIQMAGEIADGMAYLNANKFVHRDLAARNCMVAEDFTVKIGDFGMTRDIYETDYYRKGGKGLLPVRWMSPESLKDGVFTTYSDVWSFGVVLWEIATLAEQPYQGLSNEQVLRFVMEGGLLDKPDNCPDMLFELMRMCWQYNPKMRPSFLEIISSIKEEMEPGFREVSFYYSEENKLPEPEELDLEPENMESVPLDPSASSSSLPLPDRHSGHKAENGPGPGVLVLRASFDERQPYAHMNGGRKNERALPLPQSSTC
Sequence of Vascular endothelial growth factor receptor 2 (Homo sapiens) (P35968 whole entry): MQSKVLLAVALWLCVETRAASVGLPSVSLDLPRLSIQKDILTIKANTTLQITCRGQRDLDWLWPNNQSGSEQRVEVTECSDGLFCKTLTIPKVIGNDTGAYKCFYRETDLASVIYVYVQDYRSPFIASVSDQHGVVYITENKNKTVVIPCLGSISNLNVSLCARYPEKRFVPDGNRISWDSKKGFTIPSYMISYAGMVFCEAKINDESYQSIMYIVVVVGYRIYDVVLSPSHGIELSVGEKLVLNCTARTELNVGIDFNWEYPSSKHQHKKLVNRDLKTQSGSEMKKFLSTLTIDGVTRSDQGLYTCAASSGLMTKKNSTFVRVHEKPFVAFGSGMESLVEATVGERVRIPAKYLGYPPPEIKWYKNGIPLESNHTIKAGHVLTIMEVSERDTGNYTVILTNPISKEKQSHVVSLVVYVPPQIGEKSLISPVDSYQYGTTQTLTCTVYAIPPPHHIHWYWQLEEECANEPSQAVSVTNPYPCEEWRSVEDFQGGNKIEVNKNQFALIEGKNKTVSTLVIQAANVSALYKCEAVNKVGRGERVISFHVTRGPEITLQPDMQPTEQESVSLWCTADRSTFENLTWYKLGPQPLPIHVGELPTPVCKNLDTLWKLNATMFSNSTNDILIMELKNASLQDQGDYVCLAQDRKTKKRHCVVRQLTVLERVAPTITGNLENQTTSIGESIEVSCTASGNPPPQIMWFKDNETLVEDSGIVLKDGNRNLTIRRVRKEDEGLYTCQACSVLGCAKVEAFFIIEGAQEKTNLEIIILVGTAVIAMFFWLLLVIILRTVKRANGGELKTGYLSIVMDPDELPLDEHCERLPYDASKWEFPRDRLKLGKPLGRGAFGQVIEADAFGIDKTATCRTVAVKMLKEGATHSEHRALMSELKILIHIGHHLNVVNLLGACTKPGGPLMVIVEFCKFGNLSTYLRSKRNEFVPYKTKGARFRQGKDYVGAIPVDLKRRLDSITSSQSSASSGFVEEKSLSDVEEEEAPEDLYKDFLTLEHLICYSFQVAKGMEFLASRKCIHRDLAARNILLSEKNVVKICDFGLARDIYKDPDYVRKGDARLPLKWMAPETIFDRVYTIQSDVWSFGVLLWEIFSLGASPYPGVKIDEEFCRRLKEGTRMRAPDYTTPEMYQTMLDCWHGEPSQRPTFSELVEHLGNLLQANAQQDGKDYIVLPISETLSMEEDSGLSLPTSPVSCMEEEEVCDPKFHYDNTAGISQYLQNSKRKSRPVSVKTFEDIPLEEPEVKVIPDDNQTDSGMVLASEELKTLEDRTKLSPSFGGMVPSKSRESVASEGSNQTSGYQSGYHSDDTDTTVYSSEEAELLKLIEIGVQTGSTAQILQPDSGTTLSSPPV
Sequence of Tyrosine-protein kinase JAK1 (Homo sapiens) (P23458 whole entry): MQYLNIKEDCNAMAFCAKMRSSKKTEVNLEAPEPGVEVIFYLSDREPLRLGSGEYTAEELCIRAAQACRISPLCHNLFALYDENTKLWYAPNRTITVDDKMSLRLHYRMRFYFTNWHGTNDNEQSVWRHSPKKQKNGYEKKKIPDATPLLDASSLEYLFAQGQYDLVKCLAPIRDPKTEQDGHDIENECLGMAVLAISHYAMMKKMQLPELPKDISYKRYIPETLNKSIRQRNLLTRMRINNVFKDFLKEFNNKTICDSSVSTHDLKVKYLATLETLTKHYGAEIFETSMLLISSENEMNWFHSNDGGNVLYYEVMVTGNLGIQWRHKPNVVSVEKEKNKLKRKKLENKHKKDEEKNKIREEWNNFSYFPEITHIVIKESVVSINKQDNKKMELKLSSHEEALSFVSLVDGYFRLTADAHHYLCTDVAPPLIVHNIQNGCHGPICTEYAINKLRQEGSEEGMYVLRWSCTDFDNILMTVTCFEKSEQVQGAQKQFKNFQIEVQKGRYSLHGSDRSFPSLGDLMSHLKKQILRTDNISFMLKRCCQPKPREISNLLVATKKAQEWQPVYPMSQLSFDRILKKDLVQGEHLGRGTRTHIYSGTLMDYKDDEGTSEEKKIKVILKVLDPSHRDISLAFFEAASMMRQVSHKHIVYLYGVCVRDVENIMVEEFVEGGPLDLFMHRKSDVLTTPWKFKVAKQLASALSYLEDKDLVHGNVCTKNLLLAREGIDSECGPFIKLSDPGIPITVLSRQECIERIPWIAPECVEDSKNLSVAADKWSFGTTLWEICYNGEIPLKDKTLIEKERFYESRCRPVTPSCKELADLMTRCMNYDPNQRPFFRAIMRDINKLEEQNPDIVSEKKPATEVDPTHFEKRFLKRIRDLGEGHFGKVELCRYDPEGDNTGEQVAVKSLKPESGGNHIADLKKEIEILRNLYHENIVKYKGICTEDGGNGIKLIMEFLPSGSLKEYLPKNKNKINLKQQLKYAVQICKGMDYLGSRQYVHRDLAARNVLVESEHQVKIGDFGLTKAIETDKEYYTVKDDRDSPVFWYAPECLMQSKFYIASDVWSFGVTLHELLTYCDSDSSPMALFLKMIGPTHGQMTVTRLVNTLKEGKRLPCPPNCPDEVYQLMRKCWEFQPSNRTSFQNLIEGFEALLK

Row | SMILES | inhibition [1] [%] | inhibition [2] [%] | inhibition [3] [%] | inhibition [4] [%] | inhibition [5] [%] | inhibition [6] [%] | inhibition [7] [%] | inhibition [8] [%] | inhibition [9] [%] | inhibition [10] [%] | inhibition [11] [%] | inhibition [12] [%] | inhibition [13] [%] | inhibition [14] [%] | inhibition [15] [%] | inhibition [16] [%] | inhibition [17] [%] | inhibition [18] [%] | inhibition [19] [%] | inhibition [20] [%]
1 | NS(=O)(=O)c1cccc(Nc2cc(-c3ccc(F)cc3)n[nH]2)c1 | 5.32 | 3.23 | 7.76 | 0.35 | 1.22 | 0.86 | 1.03 | 1.9 | 2.3 | 1.67 | 6.64 | 3.56 | 10.4 | 0.36 | 1.81 | -1.55 | 1.11 | 5.37 | 15.3 | 34.5
2 | Cc1ccc(Nc2ccnc(Nc3cccc(C(N)=O)c3)n2)cc1O | 89.4 | 58.8 | 83.5 | -3.28 | 17.2 | 3.53 | 13.7 | 2.88 | 3.49 | -2.42 | 0.3 | 5.16 | 32.7 | 5.29 | 45.8 | -4.07 | 14 | 76.9 | 90.7 | 8.57
3 | Nc1nccc(-c2c(-c3ccc(F)cc3)nn3cc(C(F)(F)F)ccc23)n1 | 2.33 | -0.1 | -0.25 | -1.56 | 1.35 | 1.38 | 2.01 | 1.17 | 1.01 | -1.78 | 0.43 | -0.26 | 1.9 | -0.24 | -1.98 | -1.7 | -0.29 | 0.31 | 0.56 | -1.06
4 | CN1CCN(C(=O)c2ccc(NC(=O)Nc3ccc(N(C)c4ccnc(Nc5ccc(CS(C)(=O)=O)cc5)n4)cc3)cc2)CC1 | 8.13 | 3.98 | 22.7 | 3.48 | 6.42 | 4.81 | 10.6 | -0.19 | 2.44 | 6.56 | 38.7 | 2.49 | 20.6 | 3.54 | 49.7 | -1.34 | 26.2 | 21.4 | 69.2 | 65.6
5 | COc1ccc2ncnc(Nc3ccc(OCc4ccccc4)cc3)c2c1 | 10.2 | 2.78 | 8.33 | 0.69 | 0.08 | 0.98 | 3.05 | 1.39 | 2.07 | 0.5 | 1.7 | 1.35 | 3.3 | 1.02 | 0.06 | 0.27 | 0.67 | 1.51 | 3 | 3.24
6 | CC(C)c1ccc2c(c1)NC(=O)/C2=N/Nc1ccc(S(N)(=O)=O)cc1 | 7.54 | 0.57 | 11 | -0.14 | 1.33 | 4 | 1.87 | -1.32 | -1.93 | 0.01 | 2.46 | -0.53 | 0.94 | -1.94 | -0.2 | -0.51 | 1.08 | 1.26 | 4.21 | 7.67
7 | Cc1cc(-c2ccccn2)cc(C)c1/C=C/c1cncc(-c2nn[nH]n2)c1 | 9.92 | 7.16 | 17.3 | 16.5 | 10.9 | 5.7 | 5.57 | 0.66 | 2.24 | 0.82 | 0.66 | 4.47 | 3.3 | 2.08 | 2.43 | 0.16 | 0.72 | 3.45 | 14.2 | 4.89
8 | NS(=O)(=O)c1ccc(NC=C2C(=O)Nc3ccc4ncsc4c32)cc1 | 26.5 | 12.2 | 43.8 | 12.2 | 26.7 | 6.96 | 29.7 | 3.96 | 6.03 | 2.7 | 15.1 | 9.37 | 50.7 | 2.72 | 23.6 | 22.7 | 63.7 | 60.5 | 71 | 68.4
9 | COc1cc2ncnc(Nc3ccc(C)c(O)c3)c2cc1OC | 56.2 | 44.9 | 75.1 | 12.2 | 11 | 5.04 | 6.96 | 2.18 | 3.05 | 1.63 | 1.28 | 1.62 | 12.6 | 1.49 | 0.53 | -1.17 | 2.14 | 75.4 | 72 | 9.08
10 | CC(C)c1ccc(Nc2nccc(-c3cnn4ncccc34)n2)cc1 | 6.49 | 4 | 8.83 | 11.8 | 53.1 | 10.2 | 48.2 | 2.81 | 8.71 | 0.75 | 1.41 | 2.68 | 8.98 | 2.04 | 8.72 | 0.01 | 6.19 | 5.7 | 14.6 | 68.6
11 | NS(=O)(=O)c1ccc(Nc2cc(-c3cccc(O)c3)n[nH]2)cc1 | 2.45 | 5.06 | 11.7 | 5.98 | 5.23 | 3.33 | 3.4 | 6.28 | 2.76 | 2.78 | 4.07 | 4.66 | 7.23 | 1.41 | 1.95 | -1.44 | 1.25 | 9.9 | 19.2 | 33.2
12 | C[C@@H](Oc1cc(-n2cnc3ccc(OC[C@@H](O)CO)cc32)sc1C(N)=O)c1ccccc1Cl | 5.15 | -0.15 | 6.39 | -1.52 | -0.34 | 0.87 | 0.26 | -2.17 | -2.11 | 0.28 | 0.81 | -2.88 | 0.21 | -0.63 | 0.06 | -0.17 | 19.7 | 1.39 | 22.2 | -0.46
13 | O=C1Nc2ccccc2/C1=C/Nc1ccc2[nH]c(=O)[nH]c2c1 | 10.9 | 7.89 | 21.5 | 7.08 | 24.8 | 8.02 | 32.4 | 3.85 | 6.41 | 1.78 | 5.35 | 3.96 | 20.8 | 1.12 | 1.93 | -1.44 | 8.66 | 13.7 | 48.1 | –
14 | Nc1nccc(C#Cc2cncnc2Nc2ccc(OCc3cccc(F)c3)c(Cl)c2)n1 | 2.19 | 5.32 | 10.2 | 3.97 | 4.12 | 3.13 | 4.44 | 8.14 | 1.12 | 1.89 | 3.09 | 2.03 | 2.27 | 1.73 | 1.57 | 0.41 | 4.42 | 6.4 | 10.6 | 3.65
15 | CN(C)CCCn1c(-c2nonc2N)nc2cnccc21 | 1.87 | 5.43 | 6.49 | 10.2 | 9.74 | 7.05 | 4.75 | 2.59 | 4.16 | 1.43 | 0.92 | 4.69 | 6.17 | 1.25 | 0.79 | -1.68 | -0.27 | 4.41 | 8.24 | 2.22
16 | OCc1ccc(-c2nc(-c3ccccn3)c(-c3ccc4c(c3)OCO4)[nH]2)cc1 | 5.01 | 9.2 | 9.7 | 1.56 | 4.7 | 3.33 | 2.79 | 4.43 | 1.6 | 1.59 | 2.5 | 3.55 | 3.24 | 2.17 | 3.4 | -1.9 | 0.74 | 7.67 | 6.53 | 13.1
